From PubChem BioAssay come the findings set out here.

Assay [1] deals with Plasmodium falciparum Sir2 (PF13_0152, Sir2A). The assay can be described thus: Plasmodium falciparum Sir2A binding compounds – biochemical, small-molecule microarray, 635 nm fluorescence, primary screen (AID 1098).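 Note: score merges spot fluorescence intensity with its signal-to-noise ratio.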 The note with it: fluorescence 635 nm, higher = more signal.
Assay [2] is described as follows: probe aDKK1 binding to arrayed compounds – biochemical, biotinylated probe, 635/667 nm fluorescence, primary screen (AID 1099).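 Note: score merges 667nm spot fluorescence with signal to noise across triplicate slides.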 The note with it: small-molecule microarray, higher = more signal.
Assay [3] in a line: probe aCHRDL2 binding to arrayed compounds – biochemical, biotinylated probe, 635/667 nm fluorescence, primary screen (AID 1100). The note with it: small-molecule microarray, higher = more signal.
Assay [4] is described as follows: change in splice reporter luminescence, either direction, cell-based, HEK293, spliceosome inhibition project, primary screen (AID 1101).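 Note: HEK293 cells carrying a splicing-competent luciferase reporter gene; test concentration not given here.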 The note with it: HEK293 splicing luciferase reporter, 24 h, higher = more signal, called active from +8 up or from −8 down.
The target in assay [5] is Fibroblast growth factor 10 (Homo sapiens) (UniProt O15520). The assay can be described thus: compounds binding fibroblast growth factor 10 – biochemical, small-molecule microarray, 635 nm fluorescence, primary screen (AID 1102). The note with it: FGF10 binding, fluorescence 635 nm, higher = more signal.
Assay [6] deals with glycogen synthase kinase-3 (GSK3A per assay name; protocol says GSK3B). The assay can be described thus: compounds binding glycogen synthase kinase-3 – biochemical, small-molecule microarray, 635 nm fluorescence, GSK3A, primary screen (AID 1103). Note: the record names both GSK3A and GSK3B. The note with it: fluorescence 635 nm, higher = more signal.
The target in assay [7] is Epidermal growth factor receptor (Homo sapiens) (UniProt P00533). The assay can be described thus: compounds binding epidermal growth factor receptor – biochemical, small-molecule microarray, 635 nm fluorescence, primary screen (AID 1104).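 Note: score merges 667 nm emission intensity with spot signal to noise over triplicate slides.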 The note with it: EGFR binding, higher = more signal.
The target in assay [8] is Follistatin-related protein 3 (Homo sapiens) (UniProt O95633). As to the kind of experiment: compounds binding follistatin-related protein 3 – biochemical, small-molecule microarray, 635 nm fluorescence, primary screen (AID 1105).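 Note: score merges emission near 667 nm and signal to noise per printed spot across three slides.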 The note with it: FSTL3 binding, higher = more signal.
The target of assay [9] is Dickkopf-related protein 1 (Homo sapiens) (UniProt O94907). As to the kind of experiment: small molecules binding DKK1 protein – biochemical, small-molecule microarray, 635 nm fluorescence scan, primary screen (AID 1106).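 Note: score merges emission near 667 nm with signal to noise over three replicate slides.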 The note with it: higher = more signal.
Assay [10] has as its system Inhibin beta A chain (activin A). As to the kind of experiment: small molecules binding activin A – biochemical, small-molecule microarray, 635 nm fluorescence scan, primary screen (AID 1107).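 Note: mouse activin A protein probed at 4.33 µg/mL on printed slides; score merges bound-protein fluorescence near 667 nm with spot signal-to-noise.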 The note with it: INHBA, higher = more signal.
The subject of assay [11] is Human papillomavirus type 1a protein E7 (residues 44-93). The assay can be described thus: small molecules binding HPV E7 44-93 – biochemical, small-molecule microarray, residues 44-93, 635 nm fluorescence, primary screen (AID 1108).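 Note: E7 fragment applied at 1 µg/mL in TBST for 1 h at 4 C; score combines spot fluorescence with its signal to noise ratio.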 The note with it: fluorescence 635 nm, higher = more signal.
Assay [12] in a line: hepatitis C replication reporter changes, two-sided – Huh7 cells, luciferase reporter, HCV replication inhibitor project, primary screen (AID 1109).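 Note: huh7 hepatoma cells harbouring a luciferase neomycin HCV replicon reporter; luciferase luminescence as measure of HCV replicon replication; test concentration not given here.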 The note with it: Huh7 HCV replicon luciferase reporter, 48 h; higher = more signal.
Assay [13] concerns the target Left-right determination factor 2 (Homo sapiens) (UniProt O00292). The assay can be described thus: small molecules binding LEFTY2 protein – biochemical, small-molecule microarray, 635 nm fluorescence scan, primary screen (AID 1110). The note with it: higher = more signal.
Assay [14] deals with Calmodulin-1 (Homo sapiens) (UniProt P0DP23). As to the kind of experiment: small molecules binding calmodulin-1 with EGTA – biochemical, small-molecule microarray, Cy5-labelled CALM1, profiling panel (AID 1111).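 Note: labelled calmodulin applied in Tris saline Tween buffer holding calcium plus EGTA and DTT.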 The note with it: Cy5-CALM1 binding fluorescence, higher = more signal.
For assay [15] the target is unchanged. As to the kind of experiment: small molecules binding Ca-loaded calmodulin-1 – biochemical, small-molecule microarray, Cy5-labelled CALM1, plus calcium, artefact control for SMM control-protein annotation, profiling panel (AID 1112).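 Note: score merges spot fluorescence with signal to noise from triplicate slides.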 The note with it: Cy5-CALM1 binding fluorescence, higher = more signal.
A short description of assay [16]: probe aWnt5a binding to arrayed compounds – biochemical, biotinylated probe, 635/667 nm fluorescence, primary screen (AID 1113).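 Note: score merges 667 nm fluorescence intensity with signal-to-noise per printed feature.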 The note with it: small-molecule microarray, higher = more signal.
The nature of assay [17]: probe aShh binding to arrayed compounds – biochemical, biotinylated probe, 635/667 nm fluorescence, primary screen (AID 1114).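 Note: probe is biotin-labelled aShh protein from a stem cell growth factor screen; measures binding of labelled protein to compounds printed on the slide; score merges feature fluorescence at 667 nm with signal-to-noise.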 The note with it: small-molecule microarray, higher = more signal.
The nature of assay [18]: probe aNog binding to arrayed compounds – biochemical, biotinylated probe, 635/667 nm fluorescence, primary screen (AID 1115).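 Note: probe is biotinylated aNog protein used at 0.15 µg/mL for 1 h at 4 C; z-score combines 667 nm fluorescence of each spot with its signal to noise.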 The note with it: small-molecule microarray, higher = more signal.
Assay [19] concerns the target Torsin-1A-interacting protein 1 (Homo sapiens) (UniProt Q5JTV8). As to the kind of experiment: compound microarray binding of lysate hLAP1 – cell lysate, small-molecule microarray, COS7 lysate, 635/667 nm fluorescence, primary screen (AID 1116). The note with it: 635 nm fluorescence, higher = more signal.
For assay [20], the target named is Alpha-bungarotoxin (Bungarus multicinctus) (UniProt P60615). The assay can be described thus: compounds binding labelled alpha-BTX control protein – biochemical, small-molecule microarray, Alexa647 label, 635/667 nm fluorescence, artefact control for SMM control protein annotation, profiling panel (AID 1117). The note with it: alpha-BTX-A647 binding fluorescence, higher = more signal.

The structures appear in SMILES notation. Activity calls are given as the source filed them.

Chain of Dickkopf-related protein 1 (Homo sapiens) (O94907 whole entry, looked up): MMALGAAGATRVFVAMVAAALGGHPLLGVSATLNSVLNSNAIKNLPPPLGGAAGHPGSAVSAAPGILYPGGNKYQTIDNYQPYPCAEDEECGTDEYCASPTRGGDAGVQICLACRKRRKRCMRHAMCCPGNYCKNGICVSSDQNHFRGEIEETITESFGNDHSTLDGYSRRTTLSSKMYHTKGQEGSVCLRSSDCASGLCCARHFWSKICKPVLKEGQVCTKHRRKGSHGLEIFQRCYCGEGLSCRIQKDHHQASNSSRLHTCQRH
Chain of Follistatin-related protein 3 (Homo sapiens) (O95633 whole entry, looked up): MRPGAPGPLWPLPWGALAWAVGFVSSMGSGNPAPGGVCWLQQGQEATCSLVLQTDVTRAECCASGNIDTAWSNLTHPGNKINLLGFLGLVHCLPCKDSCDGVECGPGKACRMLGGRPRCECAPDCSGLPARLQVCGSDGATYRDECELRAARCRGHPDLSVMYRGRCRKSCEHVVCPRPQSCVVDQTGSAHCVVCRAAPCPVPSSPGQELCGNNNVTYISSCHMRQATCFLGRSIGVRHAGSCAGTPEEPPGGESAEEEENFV
Chain of Epidermal growth factor receptor (Homo sapiens) (P00533 whole entry, looked up): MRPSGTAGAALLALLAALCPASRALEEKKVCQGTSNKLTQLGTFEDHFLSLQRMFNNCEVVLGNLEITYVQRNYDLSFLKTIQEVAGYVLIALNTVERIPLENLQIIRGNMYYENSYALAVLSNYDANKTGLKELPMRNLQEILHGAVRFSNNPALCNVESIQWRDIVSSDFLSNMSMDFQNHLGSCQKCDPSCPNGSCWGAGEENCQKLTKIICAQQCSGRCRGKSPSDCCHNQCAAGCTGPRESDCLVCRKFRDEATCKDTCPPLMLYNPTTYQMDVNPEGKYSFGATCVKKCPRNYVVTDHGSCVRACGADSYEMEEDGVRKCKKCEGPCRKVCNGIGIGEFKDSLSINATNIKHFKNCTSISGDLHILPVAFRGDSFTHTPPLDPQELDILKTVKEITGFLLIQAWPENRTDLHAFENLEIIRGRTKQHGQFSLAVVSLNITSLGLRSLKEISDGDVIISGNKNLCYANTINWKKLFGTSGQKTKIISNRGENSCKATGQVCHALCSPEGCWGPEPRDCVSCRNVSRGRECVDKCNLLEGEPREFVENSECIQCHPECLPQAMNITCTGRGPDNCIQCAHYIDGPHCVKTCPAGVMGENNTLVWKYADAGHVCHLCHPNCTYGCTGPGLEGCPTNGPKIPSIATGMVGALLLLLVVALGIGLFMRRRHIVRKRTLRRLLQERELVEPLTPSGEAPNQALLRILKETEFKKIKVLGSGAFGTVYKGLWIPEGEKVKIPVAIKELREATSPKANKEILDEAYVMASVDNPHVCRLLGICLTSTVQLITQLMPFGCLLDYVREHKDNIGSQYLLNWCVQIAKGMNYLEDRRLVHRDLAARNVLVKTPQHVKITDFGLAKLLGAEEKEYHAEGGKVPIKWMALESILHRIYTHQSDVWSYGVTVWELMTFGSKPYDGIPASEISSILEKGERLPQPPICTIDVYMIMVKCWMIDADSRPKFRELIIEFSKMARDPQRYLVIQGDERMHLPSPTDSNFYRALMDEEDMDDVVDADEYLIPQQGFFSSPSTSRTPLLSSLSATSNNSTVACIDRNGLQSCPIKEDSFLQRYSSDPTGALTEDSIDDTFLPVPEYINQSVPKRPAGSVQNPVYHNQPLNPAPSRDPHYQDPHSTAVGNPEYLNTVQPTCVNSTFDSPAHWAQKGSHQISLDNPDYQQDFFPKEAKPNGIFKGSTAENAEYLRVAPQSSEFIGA
Chain of Alpha-bungarotoxin (Bungarus multicinctus) (P60615 whole entry, looked up): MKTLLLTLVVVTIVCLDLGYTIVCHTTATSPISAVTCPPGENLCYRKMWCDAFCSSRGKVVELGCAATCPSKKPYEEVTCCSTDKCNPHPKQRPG
Chain of Torsin-1A-interacting protein 1 (Homo sapiens) (Q5JTV8 whole entry, looked up): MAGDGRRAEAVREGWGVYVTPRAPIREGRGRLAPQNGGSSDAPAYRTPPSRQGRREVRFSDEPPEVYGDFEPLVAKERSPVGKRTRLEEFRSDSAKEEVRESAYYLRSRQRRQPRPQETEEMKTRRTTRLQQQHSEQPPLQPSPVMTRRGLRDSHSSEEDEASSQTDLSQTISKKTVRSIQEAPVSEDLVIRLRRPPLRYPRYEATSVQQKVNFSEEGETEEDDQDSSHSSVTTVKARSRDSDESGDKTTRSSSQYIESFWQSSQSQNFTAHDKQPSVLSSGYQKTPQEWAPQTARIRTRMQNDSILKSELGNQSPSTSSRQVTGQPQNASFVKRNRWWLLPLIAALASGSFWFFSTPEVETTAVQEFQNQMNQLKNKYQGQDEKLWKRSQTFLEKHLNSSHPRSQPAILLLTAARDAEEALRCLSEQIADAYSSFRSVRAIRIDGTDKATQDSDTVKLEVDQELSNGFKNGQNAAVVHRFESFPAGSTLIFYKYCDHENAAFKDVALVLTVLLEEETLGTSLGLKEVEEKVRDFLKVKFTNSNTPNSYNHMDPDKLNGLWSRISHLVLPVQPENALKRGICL
Chain of Fibroblast growth factor 10 (Homo sapiens) (O15520 whole entry, looked up): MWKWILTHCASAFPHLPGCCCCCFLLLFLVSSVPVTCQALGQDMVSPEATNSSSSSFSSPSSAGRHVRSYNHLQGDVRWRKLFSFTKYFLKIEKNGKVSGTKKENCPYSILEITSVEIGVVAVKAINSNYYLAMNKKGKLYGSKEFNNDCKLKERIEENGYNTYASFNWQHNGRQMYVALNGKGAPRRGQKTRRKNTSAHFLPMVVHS
Chain of Left-right determination factor 2 (Homo sapiens) (O00292 whole entry, looked up): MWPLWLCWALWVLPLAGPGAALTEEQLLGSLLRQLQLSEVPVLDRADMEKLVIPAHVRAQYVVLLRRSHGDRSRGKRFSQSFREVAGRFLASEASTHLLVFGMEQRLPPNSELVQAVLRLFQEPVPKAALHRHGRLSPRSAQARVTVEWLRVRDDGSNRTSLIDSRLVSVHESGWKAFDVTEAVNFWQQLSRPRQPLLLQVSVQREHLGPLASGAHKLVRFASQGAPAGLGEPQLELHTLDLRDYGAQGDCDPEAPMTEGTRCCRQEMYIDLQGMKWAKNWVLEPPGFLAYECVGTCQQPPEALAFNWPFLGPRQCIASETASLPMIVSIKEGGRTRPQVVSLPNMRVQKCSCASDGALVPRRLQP

Take `O=C1C[C@@](C(=O)NCC(F)(F)F)(c2ccc([N+](=O)[O-])cc2)[C@@H](c2ccc(CO)cc2I)N1C1CCCCC1`: the composite z-score in assay [1] stood at 0.47; in assay [2] it was 0.0918; in assay [3] it was 0.574; in [5], 1.09; in assay [6], 1.18; in [7], 0.515. The composite z-score in [8] is 0.995; in assay [9], 0.155; in assay [10], 0.539; in [11], 1.47; in assay [13], 0.386; in assay [14], 0.511. The composite z-score was 0.074 in assay [15]; -0.0758 in assay [16]; -0.181 in assay [17]; 0.437 in assay [18]; 1.62 in assay [19]; 0.0759 in assay [20]. For the same compound, the results for the z-score in assay [4] and in assay [12] were 0.0169 (inactive) and -2.54, respectively.

Regarding `C=CCOC(=O)[C@H]1[C@@H]2C(=O)O[C@@H](c3ccccc3)[C@@H](c3ccccc3)N2[C@@H](c2ccc(OCCOC(=O)[C@@H]3C[C@@H]4C(=O)N[C@@H](CCCCNC(C)=O)C(=O)N4[C@@H]3c3ccc(O)cc3)cc2)[C@]12C(=O)Nc1ccccc12`, the composite z-score is 1.65 in assay [1]; -0.208 in [2]; -0.187 in assay [3]; 0.768 in assay [5]; 1.3 in [6]; 0.673 in assay [7]. The composite z-score in assay [8] amounted to 1.28; in assay [9], 0.783; in assay [10], 0.152; in assay [11], 1.32; in assay [13] it was 0.515; in assay [14], 1.72. For the same compound, the composite z-score is 0.365 in assay [15]; -0.0704 in assay [16]; 0.196 in assay [17]; 0.45 in assay [18]; 0.622 in assay [19]; 2.51 in assay [20]. The z-score in assay [4] was -0.0104 (inactive); in [12], -0.413.

With `C=CCOC(=O)[C@H]1[C@@H]2C(=O)O[C@@H](c3ccccc3)[C@@H](c3ccccc3)N2[C@@H](c2ccc(OCCOC(=O)[C@@H]3C[C@@H]4C(=O)N[C@@H](CC(C)C)C(=O)N4[C@@H]3c3ccc(O)cc3)cc2)[C@]12C(=O)Nc1ccccc12`, the composite z-score stood at 1.58 in assay [1]; 0.105 in [2]; 0.257 in assay [3]; 1.26 in [5]; 1.3 in assay [6]; 0.671 in [7]. Moreover, the composite z-score is 1.3 in [8]; 0.675 in assay [9]; -0.233 in [10]; 1.12 in [11]; 0.701 in assay [13]; 2.5 in [14]. In addition, the composite z-score in assay [15] was 0.137; in [16] it was 0.0044; in assay [17], 0.14; in assay [18] it was 0.938; in [19] it was 1.75; in assay [20], 1.6. Further, the values for the z-score in assay [4] and in assay [12] were 0.426 (inactive) and -1.47, respectively.

Turning to `C=CC[C@]1(C(=O)NCc2ccccc2)N=C(c2ccc(OCCCO)cc2)O[C@H]1c1ccccc1N=[N+]=[N-]`, the composite z-score in assay [1] was 1.33; in [2], -0.0281; in assay [3] it was 1.11; in assay [5] it was 0.819; in assay [6], 0.849; in assay [7] it was 0.174. In addition, the composite z-score was 0.637 in assay [8]; -0.284 in assay [9]; 1.29 in assay [10]; 1.44 in assay [11]; 0.201 in assay [13]; 1.96 in assay [14]. Besides, the composite z-score in [15] was 0.901; in [16], 0.0108; in assay [17], 0.0875; in assay [18], -0.572; in assay [19], 1.44; in assay [20], 1.65. The z-score in assay [4] was -0.457 (inactive); in assay [12], -0.368.

For `[N-]=[N+]=Nc1ccccc1[C@H]1OC(c2ccc(OCCCO)cc2)=N[C@@]1(CCS(=O)(=O)c1ccccc1)C(N)=O`, the composite z-score in assay [1] was 1.53; in assay [2], 1.01; in assay [3], 1.37; in [5], 1.12; in assay [6], 0.915; in [7], -0.541. The composite z-score in assay [8] is -0.0805; in [9], 0.0979; in assay [10], 1.26; in [11] it was 0.321; in assay [13] it was -0.154; in [14], 1.41. The composite z-score in [15] is 0.389; in assay [16], 0.161; in [17] it was 0.117; in assay [18], -0.939; in assay [19] it was 1.71; in assay [20], 1.92. Besides, the z-score in assay [4] was -1.36 (inactive); in [12], -0.268.
